Substitutions are numbered along the chain they refer to; changes in the protein carry UniProt numbers. In all, about 16,000 sequences were measured (“ka relative to ugcaugu”: median about 0.0091, highest 2% from about 0.032 on). This excerpt belongs to a sample that is enriched for the highest values.
T1: RBFOX1 RRM (Homo sapiens, UniProt Q9NWB1 109-208)
T1 sequence: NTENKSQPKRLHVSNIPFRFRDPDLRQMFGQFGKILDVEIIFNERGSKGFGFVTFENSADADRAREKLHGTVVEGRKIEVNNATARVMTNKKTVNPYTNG

B1: UCUCAAU (DNA:RNA)
RNA: GGGAGACCGGAAUUCAGAUUGUCCUCUCAAUUUAAAUCCCGUCGUAGCCACCA
DNA 1: CAATCTGAATTCCGGTCTCCC
DNA 2: TGGTGGCTACGACGGGATT
B2: CGUCACC (DNA:RNA)
RNA: B1 RNA with U25C, C26G, A30C, U31C
DNA 1: CAATCTGAATTCCGGTCTCCC
DNA 2: TGGTGGCTACGACGGGATT
B3: GACAUGU (DNA:RNA)
RNA: B1 RNA with U25G, C26A, U27C, C28A, A29U, A30G
DNA 1: CAATCTGAATTCCGGTCTCCC
DNA 2: TGGTGGCTACGACGGGATT
B4: GACACAU (DNA:RNA)
RNA: B1 RNA with U25G, C26A, U27C, C28A, A29C
DNA 1: CAATCTGAATTCCGGTCTCCC
DNA 2: TGGTGGCTACGACGGGATT
B5: GAACACU (DNA:RNA)
RNA: B1 RNA with U25G, C26A, U27A, A30C
DNA 1: CAATCTGAATTCCGGTCTCCC
DNA 2: TGGTGGCTACGACGGGATT
B6: AGUUCUC (DNA:RNA)
RNA: B1 RNA with U25A, C26G, C28U, A29C, A30U, U31C
DNA 1: CAATCTGAATTCCGGTCTCCC
DNA 2: TGGTGGCTACGACGGGATT
B7: CUCUCGG (DNA:RNA)
RNA: GGGAGACCGGAAUUCAGAUUGUCCCUCUCGGUUAAAUCCCGUCGUAGCCACCA
DNA 1: CAATCTGAATTCCGGTCTCCC
DNA 2: TGGTGGCTACGACGGGATT
B8: GAGGGCA (DNA:RNA)
RNA: GGGAGACCGGAAUUCAGAUUGUCCGAGGGCAUUAAAUCCCGUCGUAGCCACCA
DNA 1: CAATCTGAATTCCGGTCTCCC
DNA 2: TGGTGGCTACGACGGGATT
B9: UGCACCA (DNA:RNA)
RNA: B7 RNA with C25U, U26G, U28A, G30C, G31A
DNA 1: CAATCTGAATTCCGGTCTCCC
DNA 2: TGGTGGCTACGACGGGATT
B10: ACGCUGC (DNA:RNA)
RNA: B1 RNA with U25A, U27G, A29U, A30G, U31C
DNA 1: CAATCTGAATTCCGGTCTCCC
DNA 2: TGGTGGCTACGACGGGATT
B11: UGCACGC (DNA:RNA)
RNA: B7 RNA with C25U, U26G, U28A, G31C
DNA 1: CAATCTGAATTCCGGTCTCCC
DNA 2: TGGTGGCTACGACGGGATT
B12: UGUCUGC (DNA:RNA)
RNA: B1 RNA with C26G, A29U, A30G, U31C
DNA 1: CAATCTGAATTCCGGTCTCCC
DNA 2: TGGTGGCTACGACGGGATT
B13: UGCACAA (DNA:RNA)
RNA: B7 RNA with C25U, U26G, U28A, G30A, G31A
DNA 1: CAATCTGAATTCCGGTCTCCC
DNA 2: TGGTGGCTACGACGGGATT
B14: UGCACGA (DNA:RNA)
RNA: B7 RNA with C25U, U26G, U28A, G31A
DNA 1: CAATCTGAATTCCGGTCTCCC
DNA 2: TGGTGGCTACGACGGGATT
B15: UGCACGG (DNA:RNA)
RNA: B7 RNA with C25U, U26G, U28A
DNA 1: CAATCTGAATTCCGGTCTCCC
DNA 2: TGGTGGCTACGACGGGATT
B16: ACCACGG (DNA:RNA)
RNA: B7 RNA with C25A, U26C, U28A
DNA 1: CAATCTGAATTCCGGTCTCCC
DNA 2: TGGTGGCTACGACGGGATT
B17: UGCCCGG (DNA:RNA)
RNA: B7 RNA with C25U, U26G, U28C
DNA 1: CAATCTGAATTCCGGTCTCCC
DNA 2: TGGTGGCTACGACGGGATT
B18: UUCUUAU (DNA:RNA)
RNA: B7 RNA with C25U, C29U, G30A, G31U
DNA 1: CAATCTGAATTCCGGTCTCCC
DNA 2: TGGTGGCTACGACGGGATT
B19: UGAUCGU (DNA:RNA)
RNA: B7 RNA with C25U, U26G, C27A, G31U
DNA 1: CAATCTGAATTCCGGTCTCCC
DNA 2: TGGTGGCTACGACGGGATT
B20: CCACUCA (DNA:RNA)
RNA: B8 RNA with G25C, A26C, G27A, G28C, G29U
DNA 1: CAATCTGAATTCCGGTCTCCC
DNA 2: TGGTGGCTACGACGGGATT

Target: T1, RBFOX1 RRM
Assay: EMSA; HiTS-Eq, 1 nM pool, 10 min; buffer printed only for the single-RNA assays: 10 mM Tris pH 7.5, 150 mM NaCl, 3.4 mM EDTA, 0.001% NP-40, 30 C
Conditions: tags: His6 N-terminal (pET28a); label: 5' 32P
Procedure, shortened: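 Purified RbFox RRM (wild type or mutant) was equilibrated for 10 min in 50 µL with 1 nM of a 5′-radiolabelled pool of RNA with 7 randomized nucleotides, its flanks annealed to DNA oligonucleotides, across increasing protein concentrations. Free RNA was separated by 8% native PAGE, excised, reverse-transcribed, PCR-barcoded and sequenced on an Illumina HiSeq 2500. Relative association constants came from read-count changes of each variant against the control reaction, normalised to the cognate motif.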

| Binder | binding signal |
| --- | --- |
| B1 | 0.0038 KA relative to UGCAUGU |
| B2 | 0.00293 KA relative to UGCAUGU |
| B3 | 0.0153 KA relative to UGCAUGU |
| B4 | 0.000474 KA relative to UGCAUGU |
| B5 | 0.00588 KA relative to UGCAUGU |
| B6 | 0.0138 KA relative to UGCAUGU |
| B7 | 0.0101 KA relative to UGCAUGU |
| B8 | 0.0138 KA relative to UGCAUGU |
| B9 | 0.00925 KA relative to UGCAUGU |
| B10 | 0.0121 KA relative to UGCAUGU |
| B11 | 0.252 KA relative to UGCAUGU |
| B12 | 0.0316 KA relative to UGCAUGU |
| B13 | 0.00911 KA relative to UGCAUGU |
| B14 | 0.0767 KA relative to UGCAUGU |
| B15 | 0.077 KA relative to UGCAUGU |
| B16 | 0.0054 KA relative to UGCAUGU |
| B17 | 0.0184 KA relative to UGCAUGU |
| B18 | 0.00377 KA relative to UGCAUGU |
| B19 | 0.0285 KA relative to UGCAUGU |
| B20 | 0.0037 KA relative to UGCAUGU |
